# High-throughput results as filed in PubChem.
# Bcl-W Bim block: inhibitors of Bim binding to Bcl-W, primary screen, biochemical, multiplexed, bead-based flow cytometry. AID 952, 2007. Bcl-2-like protein 2 (Homo sapiens), Q92843. inhibition, % at 10 µM. Bim peptide-Bcl-W binding. hit rate 0.02% among 190,000;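 further: 0% = bound tracer without compound and 100% = peptide blocker; higher means less fluorescent Bim peptide bound to Bcl-W beads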
# Bfl-1 Bim block: inhibitors of Bim binding to Bfl-1, primary screen, biochemical, multiplexed, bead-based flow cytometry | Bcl-2-related protein A1 (Homo sapiens), Q16548 | Bim-Bfl-1 binding inhibition | hit rate 0.12% among 190,000 | inhibition, % at 10 µM | AID 1008, 2008;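 further: 0% = wells without compound plus tracer and 100% = blocker peptide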
# Furin inh: human furin inhibitors, primary screen, biochemical, fluorescence intensity; hit rate 0.061% among 220,000; AID 463115, 2010; inhibition, % at 20 µM or 30 µM; purified furin, fluorogenic substrate cleavage; in the data active means inhibition above about 25%
# Target sequence (P09958 108-714 limits assumed): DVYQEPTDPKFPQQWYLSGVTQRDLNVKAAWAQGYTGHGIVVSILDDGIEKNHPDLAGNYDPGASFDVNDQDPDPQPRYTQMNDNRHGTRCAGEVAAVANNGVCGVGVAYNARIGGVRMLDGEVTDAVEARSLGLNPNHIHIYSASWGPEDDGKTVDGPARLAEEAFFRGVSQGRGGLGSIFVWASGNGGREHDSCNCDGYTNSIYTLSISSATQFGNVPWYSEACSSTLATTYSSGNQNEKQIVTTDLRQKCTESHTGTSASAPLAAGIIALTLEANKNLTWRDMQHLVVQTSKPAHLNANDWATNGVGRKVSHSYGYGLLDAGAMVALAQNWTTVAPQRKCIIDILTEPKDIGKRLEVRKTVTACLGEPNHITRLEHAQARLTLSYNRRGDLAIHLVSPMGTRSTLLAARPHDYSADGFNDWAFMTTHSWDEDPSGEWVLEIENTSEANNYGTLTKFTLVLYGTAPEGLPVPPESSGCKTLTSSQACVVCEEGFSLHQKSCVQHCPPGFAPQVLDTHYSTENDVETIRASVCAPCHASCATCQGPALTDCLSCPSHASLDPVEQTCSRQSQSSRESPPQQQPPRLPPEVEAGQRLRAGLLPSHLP
# Bcl-XL Bim block: inhibitors of Bim-Bcl-XL binding, primary screen, biochemical, multiplexed, bead flow cytometry, human Bcl-XL; Bim peptide-Bcl-XL binding, fluorescence; Bcl-2-like protein 1 (Homo sapiens), Q07817; AID 1007, 2008; inhibition, % at 10 µM; hit rate 0.04% among 190,000
# Bcl-B Bim block: inhibitors of Bim-Bcl-B binding, primary screen, biochemical, multiplexed, human Bcl-2 family. Bcl-2-like protein 10 (Homo sapiens), Q9HD36. bead-based flow cytometry, Bim peptide-Bcl-B binding. inhibition, % at 10 µM. hit rate 0.073% among 190,000;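 further: 0% = tracer peptide without compound and 100% = reference inhibitor peptide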
# Bcl-2 Bim block: inhibitors of Bim-Bcl-2 binding, primary screen, biochemical, multiplexed, human Bcl-2 family. Apoptosis regulator Bcl-2 (Homo sapiens), P10415. Bead-based flow cytometry, Bim peptide-Bcl-2 binding. inhibition, % at 10 µM. hit rate 0.06% among 190,000. AID 950, 2007; in the data active means inhibition above about 40%;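 further: 0% = no compound wells with probe peptide and 100% = reference peptide inhibitor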
# The depositor's hits bear a star; / = no result given. Shown are actives, neighbours in structure and some others; about 0.25% of the full set was active somewhere. Unless noted, no stated cut-off is given here; in the data, active means inhibition above about 40%.
SMILES,Bcl-W Bim block,Bfl-1 Bim block,Furin inh,Bcl-XL Bim block,Bcl-B Bim block,Bcl-2 Bim block
CCN(CC)S(=O)(=O)c1cccc(C(=O)N/N=C/c2ccc(O)c(O)c2O)c1,38.0,37.0,10.8,54.0*,43.0*,33.0
CC(C)(C)n1cc(S(=O)(=O)c2ccccc2)[nH]c1=O,0.0,-7.0,-0.6,-1.0,-2.0,-3.0
O=C1c2ccccc2C(=O)N1CCCN1CCN(CCCN2C(=O)c3ccccc3C2=O)CC1,/,/,-15.5,/,/,/
CNC(=S)N(Cc1cccs1)Cc1cc2ccc(OC)cc2[nH]c1=O,26.0,47.0*,-9.2,35.0,29.0,30.0
CC(O)C1CCC2C3CC[C@H]4CC(O)CCC4(C)C3CC3(OCCO3)C12C (stereo partly drawn),0.0,0.0,-12.1,0.0,0.0,1.0
CCOC(=O)NC(=O)CSc1nnnn1-c1ccccc1,0.0,-4.0,37.6*,-6.0,-1.0,0.0
COc1ccccc1Cn1nnc2c(=O)[nH]c(C3CCN(C(=O)c4ccc(C)cc4)CC3)nc21,-2.0,-1.0,-11.2,-3.0,50.0*,-1.0
COc1ccc(C2=Nn3c(nnc3-c3ccccc3OC)SC2)cc1OC,-4.0,-12.0,-5.4,-2.0,-5.0,-6.0
Nc1ccc(N2CCN(CCCCN3C(=O)C4CCCN4C3=O)CC2)cc1 (stereo not drawn),25.0,8.0,-2.9,24.0,63.0*,12.0
O=C(NCCO)c1ccc2nc(-c3ccco3)c(-c3ccco3)nc2c1,28.0,54.0*,3.1,12.0,5.0,18.0
COc1ccc(CCNC(=O)c2ccc(N3CCCC3=O)cc2)cc1OC,-1.0,-12.0,26.3*,8.0,-5.0,-10.0
CC(NCc1ccc(-c2ccccc2)cc1)C(O)c1ccccc1 (stereo not drawn),24.0,39.0,-18.9,40.0*,15.0,30.0
CCOC(=O)C1CCN(c2ccc(C(N)=O)cc2[N+](=O)[O-])CC1,-3.0,-12.0,-9.3,-6.0,-10.0,-5.0
FC(F)(F)c1ccc(C2Nc3cccc4cccc(c34)N2)cc1,-1.0,7.0,-11.9,0.0,7.0,0.0
COc1ccccc1Cn1nnc2c(=O)[nH]c(C3CCN(C(=O)c4ccc(F)cc4)CC3)nc21,5.0,-1.0,-14.2,2.0,57.0*,-1.0
O=C1c2ccccc2C(=O)N1CCCCN1CCN(CCCCN2C(=O)c3ccccc3C2=O)CC1,/,/,25.8*,/,/,/
COC(=O)c1[nH]c2ccccc2c1NC(=O)c1ccccc1[N+](=O)[O-],6.0,-2.0,-22.2,2.0,44.0*,-6.0
CCOC(=O)c1cc(C)sc1/N=C/C1=C(O)CCCC1=O,-1.0,-11.0,36.4*,-9.0,-11.0,-6.0
O=C(NC1CCCC1)c1ccc2nc(-c3ccco3)c(-c3ccco3)nc2c1,6.0,3.0,-12.2,2.0,2.0,4.0
COC(=O)c1[nH]c2ccc(C)cc2c1NC(=O)c1ccccc1[N+](=O)[O-],-3.0,-12.0,-24.0,-5.0,-7.0,-6.0
CCn1c(C)nc2cc(C(=O)N/N=C/c3cccc(OC)c3O)ccc21,-2.0,-7.0,-17.7,0.0,-4.0,-1.0
O=C(NCCc1ccccc1)c1ccc2nc(-c3ccco3)c(-c3ccco3)nc2c1,19.0,45.0*,-8.7,10.0,7.0,16.0
CCOC(=O)c1cc(C)sc1/N=C/C1C(=O)CCCC1=O,-2.0,-14.0,36.6*,-5.0,-8.0,-7.0
Cc1nn(-c2ccccn2)c2c1C(=O)C(Br)CC2 (stereo not drawn),35.0,59.0*,-35.8,12.0,0.0,24.0
CC(C)CNC(=O)c1cnn2c(C(F)(F)F)cc(C(F)(F)F)nc12,/,/,-9.2,/,/,/
SMILES,Bcl-W Bim block,Bfl-1 Bim block,Furin inh,Bcl-XL Bim block,Bcl-B Bim block,Bcl-2 Bim block
O=C(COc1ccccc1F)NC12CC3CC(CC(C3)C1)C2,/,/,-15.9,/,/,/
Cc1ccc(/C=C2/SC(=O)NC2=S)o1,-4.0,10.0,-15.1,0.0,1.0,3.0
COc1ccccc1Cn1nnc2c(=O)[nH]c(C3CCN(C(=O)c4ccccc4Cl)CC3)nc21,3.0,-12.0,-8.4,0.0,12.0,-6.0
O=C(Cn1ncc2c(=O)oc3ccccc3c21)Nc1nc2ccccc2s1,1.0,-7.0,25.4*,-3.0,-2.0,-6.0
CC(C)c1cc(C(=O)O)c2cnn(C(C)C)c2n1,/,/,-18.0,/,/,/
CCOC(=O)c1cc(CC)sc1/N=C/C1C(=O)CCCC1=O,1.0,-7.0,6.3,-4.0,-5.0,-5.0
